The subject of assay [1] is Wnt5a (protein binding on small-molecule microarray). Kind of assay: small molecules binding Wnt5a protein – biophysical, small-molecule microarray, 635/667 nm fluorescence, primary screen (AID 1142).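 Note: fluorescence read at 667 nm with signal to noise per printed feature.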 As to conditions: 635 nm fluorescence, higher = more signal.
Assay [2] in a line: ATP-based viability of Huh7 replicon cells – cell-based, CellTiter-Glo luminescence, basal, 48 h, cytotoxicity control for HCV replication inhibitor project, primary screen (AID 1143).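 Note: Huh7 hepatoma cells carrying a hepatitis C replication reporter with no stimulus; test concentration not given here.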 As to conditions: higher = more signal, called active from +8 up or from −8 down.
Assay [3] can be described thus: Pseudomonas biofilm growth suppression – PAO1 strain, BacTiter-Glo luminescence, LB-PBS, primary screen (AID 1144). As to conditions: P. aeruginosa PAO1 biofilm, 12 h, higher = more signal.
A short description of assay [4]: basal CRE-LacZ reporter activity in PC12 – cell-based, unstimulated, primary screen (AID 1145). Conditions: no forskolin, luminescence, 4.5 h, higher = more signal, called active from +8 up or from −8 down.
A short description of assay [5]: forskolin-driven CRE-LacZ activity in PC12 – cell-based, CRE-LacZ reporter, forskolin-stimulated, primary screen (AID 1146).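 Note: PC12 cells with 6xCRE LacZ reporter stimulated by forskolin 10 µM; beta-galactosidase reporter signal reflecting CREB driven transcription.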 Conditions: luminescence, 4.5 h, higher = more signal, called active from +8 up or from −8 down.
The target of assay [6] is Streptavidin (Streptomyces avidinii) (UniProt P22629). The assay is described as follows: compounds binding control protein streptavidin – biophysical, small-molecule microarray, 635/667 nm fluorescence, artefact control for SMM compound annotation, primary screen (AID 1147).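 Note: signal reflects streptavidin binding to arrayed compounds as a control protein.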 Conditions: higher = more signal.
Chain of Streptavidin (Streptomyces avidinii) (P22629 whole entry, looked up): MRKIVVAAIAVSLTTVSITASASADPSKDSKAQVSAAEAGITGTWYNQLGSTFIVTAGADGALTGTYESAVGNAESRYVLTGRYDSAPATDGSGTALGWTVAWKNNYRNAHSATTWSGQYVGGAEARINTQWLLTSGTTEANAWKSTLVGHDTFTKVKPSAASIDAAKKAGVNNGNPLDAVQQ
Assay [7] can be described thus: probe aInhba binding on compound microarray – biochemical, small-molecule microarray, 635/667 nm fluorescence, primary screen (AID 1148).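 Note: score merges 667nm spot fluorescence with signal-to-noise for antibody binding to printed compounds.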 Conditions: higher = more signal.
The target in assay [8] is Torsin-1A (Homo sapiens) (UniProt O14656). The assay is described as follows: TOR1A wild-type binding on microarray – cell lysate, small-molecule microarray, lysate, 635/667 nm, primary screen (AID 1149). Conditions: COS7 hTOR1A-WT lysate, 635 nm fluorescence, higher = more signal.
Chain of Torsin-1A (Homo sapiens) (O14656 whole entry, looked up): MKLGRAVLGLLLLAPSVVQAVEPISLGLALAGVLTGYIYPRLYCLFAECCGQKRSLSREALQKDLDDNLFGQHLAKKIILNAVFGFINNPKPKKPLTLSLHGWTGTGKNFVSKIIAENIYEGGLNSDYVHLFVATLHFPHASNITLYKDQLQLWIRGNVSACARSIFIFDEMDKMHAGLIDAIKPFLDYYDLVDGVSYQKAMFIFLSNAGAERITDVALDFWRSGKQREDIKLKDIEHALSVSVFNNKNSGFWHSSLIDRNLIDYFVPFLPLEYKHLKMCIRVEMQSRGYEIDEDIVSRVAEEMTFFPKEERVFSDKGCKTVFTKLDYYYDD
The target is the same in assay [9]. The assay is described as follows: torsin A mutant lysate binding on microarrays – cell lysate, small-molecule microarray, COS7 lysate, 635/667 nm fluorescence, primary screen (AID 1150).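 Note: score pools 667 nm emission and signal to noise measuring lysate protein binding.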 As to conditions: COS7 hTOR1A mutant lysate, 635 nm fluorescence, higher = more signal.
In assay [10] the test system is Sonic hedgehog protein (Shh). Kind of assay: Sonic hedgehog microarray binding compounds – biochemical, small-molecule microarray, 635/667 nm fluorescence, primary screen (AID 1151).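 Note: Shh protein binding to compounds spotted on small-molecule microarray slides; score combines spot fluorescence intensity with signal-to-noise across triplicate slides.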 Conditions: 635 nm fluorescence, higher = more signal.
Assay [11] is described as follows: optical density shifts of acrAB sulA E. coli – strain DRC41, OD650, 48 h, E. coli filamentation inducer project, primary screen (AID 1152).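 Note: E. coli MC1000 strain DRC41 lacking acrAB efflux pump and sulA.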 As to conditions: higher = more signal, called active from +8 up or from −8 down.
Assay [12] is described as follows: probe aLefty1 binding on compound microarray – biochemical, small-molecule microarray, 635/667 nm fluorescence, primary screen (AID 1153).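 Note: score merges spot fluorescence with signal-to-noise ratio from the scanned slide images.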 As to conditions: higher = more signal.
Assay [13] can be described thus: plasmodial surface anion channel blockers, osmotic lysis – cell-based, P. falciparum Indochina, OD700, 1 h, primary screen (AID 1154). As to conditions: P. falciparum Indochina infected RBC osmotic lysis, higher = more signal, called active from +8 up or from −8 down.
A short description of assay [14]: plasmodial surface anion channel blockers, osmotic lysis – cell-based, P. falciparum Indochina, OD700, 2 h, primary screen (AID 1155).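 Note: lysis reports solute entry through the parasite surface anion channel PSAC.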 Conditions: P. falciparum Indochina infected erythrocytes, higher = more signal, called active from +8 up or from −8 down.
Assay [15] can be described thus: changes in parasitized red cell lysis, either direction – P. falciparum Indochina, OD700, 3 h, PSAC antagonist project, primary screen (AID 1156). As to conditions: P. falciparum-infected erythrocytes, osmotic lysis, higher = more signal, called active from +8 up or from −8 down.
A short description of assay [16]: plasmodial surface anion channel blockers, osmotic lysis – cell-based, P. falciparum Indochina, OD700, 18 h, primary screen (AID 1157). As to conditions: P. falciparum Indochina infected erythrocytes, osmotic lysis OD700, 18 h; higher = more signal, called active from +8 up or from −8 down.
Assay [17] is described as follows: S6 kinase pathway phospho-S6 level changes – cell-based, A549, cytoblot, luminescence, serum-stimulated, primary screen (AID 1158).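 Note: serum-stimulated A549 lung adenocarcinoma cells; signal is phosphorylated S6 detected by cytoblot immunostaining with HRP secondary.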 As to conditions: 5 h, higher = more signal.
Assay [18] has as its target NADPH oxidase 2 (Homo sapiens) (UniProt P04839). The assay is described as follows: compounds shifting NOX2 Amplex Red fluorescence – cell-based, HEK293-NOX2, PMA-stimulated, NOX inhibitor project, primary screen (AID 1159). Note: test concentration not given here. As to conditions: 45 min, higher = more signal, called active from +8 up or from −8 down.
For assay [19], the target named is NADPH oxidase 4 (Homo sapiens) (UniProt Q9NPH5). Kind of assay: compounds shifting NOX4 Amplex Red fluorescence – cell-based, HEK293-NOX4, tetracycline-induced, NOX inhibitor project, primary screen (AID 1160). Conditions: HEK293-NOX4, Amplex Red H2O2 fluorescence, 45 min; higher = more signal, called active from +8 up or from −8 down.
Chain of NADPH oxidase 4 (Homo sapiens) (Q9NPH5 whole entry, looked up): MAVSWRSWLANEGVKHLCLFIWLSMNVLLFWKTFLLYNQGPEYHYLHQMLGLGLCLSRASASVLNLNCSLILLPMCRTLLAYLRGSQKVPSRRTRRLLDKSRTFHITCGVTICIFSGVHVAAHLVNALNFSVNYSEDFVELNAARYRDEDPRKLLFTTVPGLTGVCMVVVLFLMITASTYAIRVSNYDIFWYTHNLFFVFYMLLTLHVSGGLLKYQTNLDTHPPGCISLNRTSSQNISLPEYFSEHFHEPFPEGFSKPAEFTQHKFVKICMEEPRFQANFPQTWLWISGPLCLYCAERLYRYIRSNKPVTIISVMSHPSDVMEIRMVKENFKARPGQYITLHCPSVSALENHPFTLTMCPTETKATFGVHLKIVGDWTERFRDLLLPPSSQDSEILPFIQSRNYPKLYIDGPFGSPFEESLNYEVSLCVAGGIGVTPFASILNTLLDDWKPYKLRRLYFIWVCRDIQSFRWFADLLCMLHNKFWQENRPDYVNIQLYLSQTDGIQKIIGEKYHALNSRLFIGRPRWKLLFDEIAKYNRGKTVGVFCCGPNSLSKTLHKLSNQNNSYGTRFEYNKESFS
Assay [20] addresses NADPH oxidase 5 (Homo sapiens) (UniProt Q96PH1). Kind of assay: compounds shifting NOX5 Amplex Red fluorescence – cell-based, HEK293-NOX5, NOX inhibitor project, primary screen (AID 1161). As to conditions: HEK293-NOX5, ionomycin, 45 min, higher = more signal.

Experimental findings from PubChem BioAssay are described below.

The structures appear in SMILES notation. Activity calls are given as the source filed them. Unless noted, the rule behind the calls is not given here.

Chain of NADPH oxidase 5 (Homo sapiens) (Q96PH1 whole entry, looked up): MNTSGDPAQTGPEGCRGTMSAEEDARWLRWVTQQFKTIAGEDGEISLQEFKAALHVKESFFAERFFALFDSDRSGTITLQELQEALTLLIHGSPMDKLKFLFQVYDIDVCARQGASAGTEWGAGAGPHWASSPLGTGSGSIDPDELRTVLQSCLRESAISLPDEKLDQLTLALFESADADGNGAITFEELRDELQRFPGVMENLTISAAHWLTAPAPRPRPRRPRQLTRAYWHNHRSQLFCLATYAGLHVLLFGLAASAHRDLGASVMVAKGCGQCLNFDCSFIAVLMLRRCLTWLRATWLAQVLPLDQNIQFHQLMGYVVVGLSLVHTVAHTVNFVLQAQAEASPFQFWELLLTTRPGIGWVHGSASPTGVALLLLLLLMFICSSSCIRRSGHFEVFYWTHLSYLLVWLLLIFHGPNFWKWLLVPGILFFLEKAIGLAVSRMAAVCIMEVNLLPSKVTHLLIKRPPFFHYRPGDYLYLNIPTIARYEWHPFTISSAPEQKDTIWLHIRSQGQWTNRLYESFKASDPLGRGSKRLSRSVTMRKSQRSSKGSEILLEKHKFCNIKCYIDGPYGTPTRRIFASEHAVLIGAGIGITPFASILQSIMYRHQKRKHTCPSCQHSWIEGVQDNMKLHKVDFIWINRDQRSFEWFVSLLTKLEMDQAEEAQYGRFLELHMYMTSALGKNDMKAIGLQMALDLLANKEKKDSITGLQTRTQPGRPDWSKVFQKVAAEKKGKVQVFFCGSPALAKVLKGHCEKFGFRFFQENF
Chain of NADPH oxidase 2 (Homo sapiens) (P04839 whole entry, looked up): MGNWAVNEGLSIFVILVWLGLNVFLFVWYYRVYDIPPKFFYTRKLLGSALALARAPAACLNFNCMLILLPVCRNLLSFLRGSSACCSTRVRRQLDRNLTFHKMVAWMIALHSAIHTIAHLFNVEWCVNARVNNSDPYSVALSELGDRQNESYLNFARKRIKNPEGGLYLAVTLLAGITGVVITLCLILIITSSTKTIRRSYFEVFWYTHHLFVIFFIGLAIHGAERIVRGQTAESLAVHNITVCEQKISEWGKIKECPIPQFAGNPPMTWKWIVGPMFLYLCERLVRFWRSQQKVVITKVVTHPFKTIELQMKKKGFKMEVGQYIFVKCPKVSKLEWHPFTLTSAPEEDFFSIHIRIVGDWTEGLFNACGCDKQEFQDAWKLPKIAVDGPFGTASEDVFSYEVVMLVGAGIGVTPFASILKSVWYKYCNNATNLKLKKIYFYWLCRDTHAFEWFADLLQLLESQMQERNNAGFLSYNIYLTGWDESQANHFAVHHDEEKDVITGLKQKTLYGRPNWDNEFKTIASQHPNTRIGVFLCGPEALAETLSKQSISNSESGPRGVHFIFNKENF

In the case of `CC(C)[Si](C#Cc1ccccc1)(O[C@H](c1ccccc1)c1cn(Cc2ccccc2)nn1)C(C)C`, the composite z-score was -0.0899 in [1]; 0.983 in assay [6]; -0.222 in assay [7]; 0.555 in assay [8]; 0.841 in assay [9]; 0.375 in assay [10]. This compound also gave a composite z-score in assay [12] of -0.275. Also, the z-score is -2.32 (inactive) in [2]; -0.519 (inactive) in [3]; -0.635 (inactive) in assay [4]; -1.08 (inactive) in assay [5]; 1.57 (inactive) in [11]; 1.66 (inactive) in assay [13]. Also, the z-score was 1.53 (inactive) in [14]; -1.39 (inactive) in [15]; 0.554 (inactive) in assay [16]; 0.0866 in assay [17]; 0.789 (inactive) in assay [18]; -1.18 (inactive) in assay [19]. The z-score in [20] is -2.98.
For `Cc1ccc(S[C@]2(C(=O)NC3CC3)CC(=O)N(C3Cc4ccccc4C3)[C@@H]2c2ccc(CO)cc2I)cc1`, the composite z-score in assay [1] was -0.547; in assay [6], -0.441; in [7], 0.0051; in assay [8], 0.909; in assay [9], 0.701; in assay [10], 0.209. Also, the composite z-score in assay [12] was found to be 0.227. Further, the z-score in [2] is -2.23 (inactive); in assay [3], 0.714 (inactive); in assay [4] it was 0.919 (inactive); in assay [5], 2.86 (inactive); in assay [11], 0.933 (inactive); in [13], 5.18 (inactive). In addition, the z-score in assay [14] was 0.943 (inactive); in assay [15] it was 0.202 (inactive); in assay [16] it was 0.254 (inactive); in assay [17] it was -0.256; in [18], 1.94 (inactive); in assay [19], -2.66 (inactive). In [20], the z-score came out at 1.41.
Consider `CC(C)C[C@@H]1NC(=O)[C@@H]2C[C@H](C(=O)NCCCCCNC(=O)CS)[C@H](c3ccc(O)cc3)N2C1=O`, for which the composite z-score in [1] is -0.025; in assay [6] it was -0.799; in assay [7], -0.045; in assay [8], 1.87; in [9], 2.08; in assay [10], 1.99. Further, the composite z-score in assay [12] was found to be 0.165. Moreover, the z-score was -4.33 (inactive) in assay [2]; -0.455 (inactive) in assay [3]; -0.809 (inactive) in assay [4]; -0.661 (inactive) in [5]; 2.03 (inactive) in [11]; 0.625 (inactive) in assay [13]. Moreover, the z-score in assay [14] was -0.37 (inactive); in assay [15] it was 0.768 (inactive); in [16] it was -0.73 (inactive); in assay [17] it was 2.48; in assay [18], -1.18 (inactive); in assay [19] it was -1.35 (inactive). The z-score in assay [20] was -3.05.
On to `C=CCN1C(=O)[C@@]2(O[C@@H](CCO)[C@H]([Si](C)(C)c3ccc(OC)cc3)[C@H]2C)c2cc(N3CCCCC3=O)ccc21`, for which the composite z-score worked out at 0.282 in [1]; 0.732 in assay [6]; 0.0471 in [7]; 0.683 in assay [8]; 0.417 in assay [9]; 1.6 in assay [10]. The compound further yielded a composite z-score in [12] of 0.102. Moreover, the z-score in [2] is -5.3 (inactive); in assay [3], -0.0131 (inactive); in assay [4], 13.6 (active); in [5] it was -0.639 (inactive); in assay [11] it was 0.424 (inactive); in assay [13], 23.8 (active). Also, the z-score in assay [14] is 7.85 (inactive); in assay [15], -0.302 (inactive); in [16], 1.9 (inactive); in assay [17], 1.44; in assay [18], -1.63 (inactive); in assay [19] it was -0.258 (inactive). Besides, the z-score in [20] is -0.607.
